# The list is not random: actives were taken first. Their share in the collection is about 2.4%.
# CHT inh – inhibitors of human choline transporter CHT; CHT-expressing cells, membrane potential dye, choline response; active compounds read low; High affinity choline transporter 1 (Homo sapiens), Q9GZV3; B-score at 10 µM; actives 0.86% (n = 310,000);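 active = B-score over 3 SD under the library average, and starting fluorescence ratio not unusually high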;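 note: choline stimulus applied at its EC90 after an EC20 pre-addition; B-score computed on integrated fluorescence ratio after choline addition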
# CHT PAM – CHT positive allosteric modulators, primary screen, cell-based, membrane potential dye, choline EC20; High affinity choline transporter 1 (Homo sapiens), Q9GZV3; CHT-expressing cells; active compounds read high; LV-AA mutant CHT in HEK293 cells; B-score at 10 µM; actives 0.49% (n = 310,000); AID 488977, 2010;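 active = initial fluorescence not abnormally high and integrated response B-score, plate-corrected, over 3 SD above library mean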
# TMEM16A inh – TMEM16A chloride channel inhibitors, primary screen, cell-based, HTS; HEK293 TMEM16A/YFP iodide influx fluorescence, ionomycin; normalized B-score (activity score, 25-100; higher = stronger inhibition) at 10 µM; actives 1.2% (n = 310,000); AID 588511, 2011;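 active = ratio plate-corrected score three or more library SD toward inhibition, starting fluorescence score within five deviations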;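 note: score derived from kinetic fluorescence span divided by baseline fluorescence per well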
# TMEM16A act – TMEM16A chloride channel activators or potentiators, primary screen, cell-based, HTS | Anoctamin-1 (Mus musculus), Q8BHY3 | HEK293 TMEM16A/YFP-H148Q/I152L, iodide quench fluorescence; active compounds read low | B-score at 10 µM | actives 0.3% (n = 340,000) | AID 623877, 2012;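 active = fluorescence-ratio B-score plate-corrected deviation score at least 3 library SD below zero, with starting fluorescence score within 5 deviations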;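 note: channel opened by trigger with iodide after compound preincubation; score built on the fluorescence ratio of max minus min over baseline; more negative score means more quench and so TMEM16A activation or potentiation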
# CHT inh conf – CHT inhibitors, confirmation, cell-based, membrane potential dye, duplicate; shares compounds with CHT inh; CHT-expressing cells, choline membrane potential dye; LV-to-AA substituted CHT, HEK293 cells; CHT activity remaining % of control (active compounds read low), % at 10 µM; actives 70% (n = 2,400);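 active = choline transporter activity left, mean of duplicates at 10 µM, below buffer-only control mean minus 3 SD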;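 note: depolarization triggered by choline at its EC90 following an EC20 pre-addition; 0% = hemicholinium-3 full block and 100% = buffer-only control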
# HEK293 MPD ctr – membrane potential effects in parental HEK293, counter-screen for CHT inhibitor project, cell-based, membrane potential dye | membrane potential ratio readout (active if shifted either direction beyond buffer ±3SD; no single direction) at 10 µM | AID 493222, 2011 | actives 4% (n = 2,400) | choline response; active = decrease or increase beyond buffer ±3SD | shares compounds with CHT inh;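 note: parental cells lack the transporter so any hit is non-specific; ratio is peak minus trough fluorescence over baseline after EC90 choline challenge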
# An asterisk follows results filed as active; i = inactive; / = no result given.
SMILES,CHT inh,CHT PAM,TMEM16A inh,TMEM16A act,CHT inh conf,HEK293 MPD ctr
Cc1ccc(Cl)cc1N1CCN(C(=O)Cc2c(C(=O)O)[nH]c3ccc(Cl)cc23)CC1,-7.6*,i,i,i,55%*,i
CC1=NC(C)(C)Cc2cc(C)c(C)cc21,-8.2*,i,i,i,42%*,i
Cc1cccc(N2CCN(Cc3nc(-c4ccc(F)cc4F)oc3C)CC2)n1,i,i,i,i,/,/
Cc1cccc(OCCOC(=O)c2c(-c3ccccc3)noc2C)c1,-5.4*,i,i,i,i,i
COc1ccc(NC(=O)N(C)C[C@@H]2Oc3ccc(NC(=O)NC(C)C)cc3CC(=O)N([C@H](C)CO)C[C@@H]2C)cc1,/,/,/,i,/,/
Cc1ccc(C(C)C)c(OCC(=O)NNC(=O)Nc2ccccc2)c1,i,i,i,i,/,/
CCOC(=O)c1c(NC(=O)c2ccc(C)cc2)sc2c1CC(C)(C)NC2(C)C,i,i,i,/,/,/
C#CCN(C(=O)c1cc(COc2ccc(C)c(C)c2)on1)C1CCCCC1,i,i,i,i,/,/
Cn1c(CCC(=O)Nc2cc(S(C)(=O)=O)ccc2Cl)nc2cc(S(=O)(=O)N3CCOCC3)ccc21,i,i,i,i,/,/
COc1ccc(C2CC(c3ccc(Br)cc3)=NN2C(=O)CN2CCCC2)cc1 (stereo not given),-7.1*,i,i,i,56%*,i
COc1ccc(C(=O)C2CCCN(Cc3cccn3-c3ccccn3)C2)c(OC)c1 (stereo not given),i,i,i,i,/,/
COC(=O)c1ccc(COC(=O)C(CCS(C)(=O)=O)N2C(=O)c3ccccc3C2=O)cc1 (stereo not given),-6.3*,i,i,i,i,i
O=C(C1CCCN(c2ncnc3c2nc2n3CCCCC2)C1)N1CCN(c2ccc(F)cc2)CC1 (stereo not given),-8*,i,i,i,37%*,i
CN(C)CCCNC(=S)NCC(c1ccc(Cl)cc1Cl)c1c[nH]c2ccccc12 (stereo not given),-5.8*,i,i,i,i,i
C/C(=N/NC(=O)c1sc(=S)n(C)c1C)c1ccccc1,i,i,i,i,/,/
CCCCn1c(N)c(N(Cc2ccccc2OC)C(=O)c2sccc2C)c(=O)[nH]c1=O,i,i,i,i,/,/
Cc1cc(OCC(=O)Nc2ccccc2N2CCOCC2)c(C(C)C)cc1Cl,/,/,/,i,/,/
O=C(Nc1ccc(SC(F)F)cc1)c1cc(-c2ccncc2)nc2ccccc12,/,/,/,i,/,/
CCOC(=O)c1cc(NC(=O)c2ccoc2C)cc(C(=O)OCC)c1,-6.1*,i,i,i,40%*,i
O=[N+]([O-])c1ccc(O)c(/C=N/NC2=NS(=O)(=O)c3ccccc32)c1,-5.6*,i,i,i,60%*,i
CCOC(=O)c1c(-c2ccccc2)csc1NC(=O)CSc1ccccc1,i,i,i,i,/,/
CSc1ccc(CNCCCSc2ncccn2)cc1,-5.6*,i,i,i,i,i
COc1cc(/C=C2/C(=O)N(c3cccc(Br)c3)N=C2C)cc(OC)c1O,-5.2*,i,i,i,45%*,i
Cc1cccc(NC(=O)C2CCN(S(C)(=O)=O)CC2)c1C,-5.3*,i,i,i,i,i
Cc1noc(C)c1COC(=O)c1cnc(Cl)c(Cl)c1,-6.9*,i,i,i,47%*,i
SMILES,CHT inh,CHT PAM,TMEM16A inh,TMEM16A act,CHT inh conf,HEK293 MPD ctr
CCCSc1ccc([C@H]2N[C@@](C)(C(=O)OC)[C@H]3C(=O)N(C)C(=O)[C@@H]23)cc1,i,i,i,i,/,/
CCCn1nnnc1NCc1ccccc1OCc1cccs1,i,i,i,i,/,/
Cc1cccnc1NC(=O)c1ccc2c(c1)OCO2,i,i,i,i,/,/
Cc1ccccc1/C=C/C(=O)NCC(=O)N1CCC(N(C)C2CCCCC2C)CC1 (stereo not given),-13*,i,i,i,21%*,i
COc1cc(-c2nc3ccccn3c2N)ccc1O,i,i,i,i,/,/
CC(C)CCNC(=O)COc1ccc2c(c1)C(=O)CC(C)(C)O2,i,i,i,i,/,/
CCCCOC(=O)c1ccc(NC(=O)C(=O)NCC2CCCO2)cc1 (stereo not given),i,i,i,i,/,/
O=C(Nc1ccccc1)c1ccc(=O)n(Cc2ccc(F)c(F)c2)c1,-6.4*,i,i,i,i,i
O=C(COC(=O)c1cc[n+]([O-])cc1)Nc1ccc(Cl)cc1Cl,/,/,/,i,/,/
COc1ccc(-c2cc(=O)c3cc(O)ccc3o2)cc1,-7.3*,i,i,i,41%*,i
N=c1sccn1CC(=O)Nc1cccc(S(=O)(=O)N2CCCCCC2)c1,i,i,i,i,/,/
CCN(CC)S(=O)(=O)c1ccc(Oc2ccccc2OC)cc1,i,i,i,i,/,/
CC1CCC(NC(=O)c2cccc(S(=O)(=O)NCc3ccccc3)c2)CC1 (stereo not given),-15*,i,i,i,36%*,i
CCCCn1c(SCn2nnc3ccccc3c2=O)nc2cc(S(N)(=O)=O)ccc21,-6.2*,i,i,i,49%*,i
COc1ccc(C(=O)CSc2nnc(-c3ccco3)n2CC2CCCO2)cc1 (stereo not given),i,i,i,i,/,/
CC(=O)Nc1ccc(NC(=O)COC(=O)CCCc2c[nH]c3ccccc23)cc1,i,i,i,i,/,/
O=C(Nc1ccc(S(=O)(=O)NC2=NCCCCC2)cc1)c1ccc(C(F)(F)F)cc1,-6.8*,i,i,i,41%*,i
CCCCN(C)C(=O)c1ccc(CS(=O)(=O)c2ccccc2C)o1,-5.3*,i,i,i,i,i
COc1ccc(CN(C)C(=O)Cc2ccc(OC)c(S(=O)(=O)N3CCOCC3)c2)cc1,i,i,i,i,/,/
CC(NC(=O)c1cccc(N(C)C)c1)c1ccc(-n2ccnc2)cc1 (stereo not given),i,i,i,i,/,/
O=C(Nc1nccs1)C1CCN(S(=O)(=O)c2c(Cl)cccc2Cl)CC1,-5.9*,i,i,i,i,i
CCCn1nnc(NC(=O)C(C)C)n1,i,i,i,i,/,/
CSc1ccccc1OCc1cc(C(=O)N2CCNC(=O)C2)no1,i,i,i,i,/,/
O=C(NCc1cccc(C(F)(F)F)c1)c1cc(Cl)cc(Cl)c1,i,i,i,i,/,/
